The results in this text go back to PubChem BioAssay (EPA / NIEHS).

Molecules are shown by their SMILES. The source holds several records for some structures; these can differ, active in one and inactive in another. Active and inactive are the calls of the source. The calls were made as follows: active = hit-call score of the fitted dose curve at least 0.9, where 1 is the maximum; inactive = score below 0.9.

The nature of the assay: ATG_AP_2_CIS: Attagene CIS-FACTORIAL HepG2 Assay for human Activator Protein 2 (AP-2) (AID 2282932). Conditions: HepG2 AP-2 cis-reporter, Attagene transcription factor profiling; actives raise or lower the signal. As for the experimental part: ATG_CIS is a cell-based, multiplexed-readout assay that uses HepG2, a human liver cell line, with measurements taken at 24 hours after chemical dosing in a 24-well plate.ATG_AP_2_CIS is one of 52 assay component(s) measured or calculated from the ATG_CIS assay. It is designed to make measurements of mRNA induction, a form of inducible reporter, as detected with fluorescence intensity signals by Reverse transcription polymerase chain reaction (RT-PCR) and Capillary electrophoresis technology.Data from the assay component ATG_AP_2_CIS was analyzed into 1 assay endpoint. This assay endpoint, ATG_AP_2_CIS, was analyzed with bidirectional fitting relative to DMSO as the negative control and baseline of activity. Using a type of inducible reporter, measures of mRNA for gain or loss-of-signal activity can be used to understand the reporter gene at the transcription factor-level as they relate to the gene TFAP2A and TFAP2B and TFAP2D. Furthermore, this assay endpoint can be referred to as a primary readout, because this assay has produced multiple assay endpoints where this one serves a reporter gene function. To generalize the intended target to other relatable targets, this assay endpoint is annotated to the dna binding intended target family, where the subfamily is basic helix-turn-helix leucine zipper.
Human liver HepG2 cells are transiently transfected with multiple reporter transcription units (MRTUs) in 6-well plates using FuGene 6 reagent (Roche; 3 ml FuGene/1 mg DNA). The MRTU constructs are regulated by a cis-regulating element (promoter). […] A major difference between the CIS and TRANS system is that in CIS activities of endogenous TFs are measured, whereas the TRANS assay evaluates changes in activities of exogenous, chimeric NR-Gal4 proteins. […] At the end of 24 hour incubation, total RNA was isolated using TriZol reagent (Invitrogen). The isolated RNA is then reverse-transcribed using oligo(dT) primer and Mo-MLV reverse transcriptase (Invitrogen) with DNAse I (Ambion) treatment for 30 min. The one-tenth of the produced cDNA was amplified by PCR using Taq DNA polymerase (Invitrogen) and two reporter sequence-specific primers. The PCR products were fluorescently labeled by primer extension with 6-arboxyfluorescein (6-FAM) 5'-labeled reporter sequence-specific primer (2 min at 95 C, 20 s at 68 C and 10 min at 72 C) and these products were digested with 5U of HpaI (New England Biolabs) for 2h at 37 C. The fragments were purified using Qiaquick PCR columns (Qiagen), analyzed on an ABI 3130xL genetic analyzer (Applied Biosystems) with peak positions identified by using a set of X-rhodamine (ROX)-labeled MapMarker1000 molecular weight standards (BioVentures). The raw capillary electrophoresis data was processed using Attagraph software (Attagene).
Turning to `CCCCCCCCCCCCc1ccccc1S(=O)(=O)O`, the outcome was inactive. The same measure, in the same setting: the value for `O=C(OCCOCCOC(=O)c1ccccc1)c1ccccc1` was “inactive”. Still for that read-out and setting: the value for `CN(C)C=O` was “inactive”; that for `Oc1cccc(O)c1` was “inactive”.

The AC50 is the concentration at which the activity in the assay is half-maximal. On to `CCCCC[C@H](O)CC(=O)CCc1ccc(O)c(OC)c1`, for which the AC50 is 79.2 µM (active). Consider `CN1CCC[C@H]1c1cccnc1`, for which the outcome was inactive. On the same count and under the same terms, for `Cc1ccc(S(=O)(=O)O)c(C)c1` the value was “inactive”; for `CCc1ccc(CCOc2ccc(CC3SC(=O)NC3=O)cc2)nc1` (stereo not given), “inactive”. Still for that read-out and setting: for `NC(=O)N1C(=O)C(C(=O)c2cc(Cl)cs2)c2cc(F)c(Cl)cc21` (stereo not given) the value was “inactive”. Consider `O=C(O)Cc1cc(I)c(Oc2cc(I)c(O)c(I)c2)c(I)c1`, for which the result was inactive and the concentration at half-maximal activity (AC50) is 121 µM (active). As to `OCCC(F)(F)C(F)(F)C(F)(F)C(F)(F)C(F)(F)C(F)(F)C(F)(F)C(F)(F)F`, the call was inactive. Same read-out and setting: for `CC(=O)NC1(c2cccc(F)c2)CCN(CC[C@@]2(c3ccc(Cl)c(Cl)c3)CN(c3ccccc3)C(=O)CO2)CC1` the value was “inactive”. `CCN(CC)CCNc1ccc(CNC=O)c2sc3ccc(OC)cc3c(=O)c12`: the AC50 was 0.496 µM (active).

With `Cc1cc(C)c(O)c(C)c1`, the compound was called inactive. Turning to `CCCCCCCCOC(=O)CCCCCCCCC(=O)OCCCCCCCC`, the result was inactive. Consider `O=C(O)c1ccccc1C(c1ccc(O)cc1)c1ccc(O)cc1`, for which the compound was classed as inactive. Regarding `OC1CCC(C2CCCCC2)CC1` (stereo not given), the AC50 was 56.9 µM (active) and the outcome was inactive. For the compound `CCc1nn(C2CCCCC2)c2cc(C3(C#N)CCC(C(=O)O)CC3)ccc12` (stereo not given), the compound was called inactive.

Take `CCCCCCCCC(=O)O`: the compound was called inactive.

`Cc1oc(-c2ccccc2)nc1CCOc1ccc(C[C@H](Nc2ccccc2C(=O)c2ccccc2)C(=O)O)cc1`: the result was inactive. The same measure, in the same setting: the value for `CC[C@H](C)[C@@H](C(=O)O)n1sc2ccccc2c1=O` was “inactive”. Still for that read-out and setting: for `CCCCCCCCCCCCCCCS(=O)(=O)Oc1ccccc1` the value was “inactive”. Still for that read-out and setting: for `O=c1c(-c2ccc(O)cc2)coc2cc(O)ccc12` the value was “inactive”; for `CCCCCCCC(=O)O`, “inactive”. As for `CC#C[C@]1(O)CC[C@H]2[C@@H]3CCC4=CC(=O)CCC4=C3[C@@H](c3ccc(N(C)C)cc3)C[C@@]21C`, the AC50 was 25.7 µM (active) and the result was inactive. On to `CC(C)(C)c1cc(C(C)(C)C)c(O)c(C(C)(C)C)c1`, for which the outcome was inactive. Still for that read-out and setting: the value for `FC(F)(I)C(F)(F)C(F)(F)C(F)(F)C(F)(F)C(F)(F)I` was “inactive”; that for `CC[C@H](c1ccc(O)cc1)[C@@H](CC)c1ccc(O)cc1` was “inactive”; that for `N#C[C@@H]1CC(F)(F)CN1C(=O)CNC1CC2CCC(C1)N2c1ncccn1` (stereo not given in full) was “inactive”.

On to `C#C[C@]1(O)CC[C@H]2[C@@H]3CCC4=CC(=O)CC[C@@H]4[C@H]3CC[C@@]21C`, for which the compound was classed as inactive. Same read-out and setting: for `CCCCCCCCCCCCN1CCCC1=O` the value was “inactive”; for `C=C(C)C(=O)OCCC(F)(F)C(F)(F)C(F)(F)C(F)(F)C(F)(F)C(F)(F)F`, “inactive”. On the same count and under the same terms, the value for `COc1ccc([N+](=O)[O-])cc1N` was “inactive”; that for `CC(O)CO` (stereo not given) was “inactive”. Still for that read-out and setting: the value for `COCC(C)O` (stereo not given) was “inactive”. Regarding `CCC(=C(c1ccc(O)cc1)c1ccc(OCCN(C)C)cc1)c1ccccc1`, the call was inactive. Still for that read-out and setting: for `Nc1cccc2c(N)cccc12` the value was “inactive”.
